# Measurements from PubChem BioAssay AID1076 (NMMLSC, 2008).
# The source made the active and inactive calls.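 How the source made its calls: active means cell event count below 40, meaning activity score above 60 where score is 100 minus count; inactive means the rest.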
# Test: cytotoxicity in LNCaP prostate cells – cell-based, cell event count, single point, cytotoxicity control for prostate differentiation activator project, confirmation (AID 1076);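 further: counts scatter-gated live cells after medium removal discards detached dead cells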
# Conditions: LNCaP cell loss, flow cytometry event count, 4 d, stronger effect = lower value
Compound,cell event count (at 100 µM),"cell event count (event count, at 10 µM)"
Cc1nc2ccccc2c(=O)n1-c1ccc(F)cc1,282 (inactive),155
CCn1c(=O)cc(OCC(=O)N2CCC3(CC2)OCCO3)c2ccccc21,210 (inactive),411
Clc1ccc(COC(Cn2ccnc2)c2ccc(Cl)cc2Cl)cc1 (stereo not given),11 (inactive),82
Cc1ccc2c(c1)[C@@H]1CN(C)CC[C@@H]1N2C(=O)Nc1cccc(C(F)(F)F)c1,13 (inactive),122
Cc1ccc(Cn2c(C)c3cnn(CC(=O)N4CCC5(CC4)OCCO5)c(=O)c3c2C)cc1,66 (inactive),202
O=C(COc1ccc2ccccc2c1)N1CCN(C2CCN(Cc3ccccc3)CC2)CC1,35 (inactive),324
C[C@H]1CCC/C=C/C2C[C@H](O)CC2[C@H](O)/C=C/C(=O)O1 (stereo not given in full),23 (active),26
CCOc1ccc(C2SCC(=O)Nc3c2c(=O)[nH]n3C2CCCCCC2)cc1 (stereo not given),18 (inactive),101
CCn1c(=O)cc(OCC(=O)N2CCN(Cc3ccc4c(c3)OCO4)CC2)c2ccccc21,12 (inactive),240
Cc1cc(OCC(=O)O)c2c3c(c(=O)oc2c1)CCCC3,175 (inactive),157
